Test results as given in PubChem BioAssay (NCI).
The panel holds about 79,000 compounds, 15% with a hit somewhere; the sample as a whole holds those more often. Active and inactive are the calls of the source. Cut-off read from the data, not from the text of the source: active = growth inhibition above about 70%; inactive = the rest.

Experiment: NCI Yeast Anticancer Drug Screen. Data for the mec2-1 strain (AID 157)
Conditions: S. cerevisiae mec2-1 strain, at 5.0 µM (retest, dose inferred, filed as 0.5), stronger effect = higher value
Procedure, shortened: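 Readout is yeast growth inhibition, normalised to vehicle-treated controls, in the mec2-1 strain exposed to compound.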

Row | SMILES | growth inhibition
1 | COc1ccc(N=Cc2cc(Br)cc(Br)c2O)cc1.COc1ccc(N=Cc2cc(Br)cc(Br)c2O)cc1.[Co] | 80% (active)
2 | O=C(/C=C/C(=O)N1CCCC1)N1CCCC1 | 3% (inactive)
3 | O=S(c1ccccc1)c1c(Cl)c(Cl)nc(Cl)c1Cl (centres undefined) | 99% (active)
4 | CSc1nc(N)c2cnn(C3OC(CO)C(O)C3O)c2n1 (centres undefined) | -12% (inactive)
5 | COc1cccc(C=O)c1O | -3% (inactive)
6 | Cn1c(=O)c2c(ncn2CCCCOc2ccc3c(c2)[n+]([O-])nc(N)[n+]3[O-])n(C)c1=O | 14% (inactive)
7 | Cn1ncc2c(Nc3cccc(Cl)c3)nc(Nc3cccc(Cl)c3)nc21 | 18% (inactive)
8 | Cc1cc(C)n2nc(N)c(C#N)c2c1C#N | 1% (inactive)
9 | COc1ccc(C2c3cc4c(cc3OC(O)C2C)OCO4)cc1 (centres undefined) | -6% (inactive)
10 | Nc1ccccc1[S][Sn]([c]1ccccc1)([c]1ccccc1)[c]1ccccc1 | 99% (active)
11 | Cn1c(Sc2ccc(-c3cccnc3)n2C)ccc1-c1cccnc1 | -12% (inactive)
12 | Nc1nnc(-c2cc(=O)c3cc(Cl)ccc3o2)s1 | -1% (inactive)
13 | COc1ccc(CNc2nc3cc(C(F)(F)F)ccc3nc2C)cc1OC | -34% (inactive)
14 | CC(=O)OCC1CC2OC2CC1C (centres undefined) | 6% (inactive)
15 | CCCCN(CCCC)CC(O)c1cc(-c2ccc(Cl)cc2)nc2cc(C)ccc12 (centres undefined) | 17% (inactive)
16 | NC(=S)n1nc(-c2ccccc2)c(N=Nc2ccccc2Cl)c1-c1ccccc1 | 0% (inactive)
17 | CCCCCCCCCCCCN(CCO)CCO | 36% (inactive)
18 | CC(C)CCSc1ncnc2nc[nH]c12 | -5% (inactive)
19 | O=C(c1ccccc1)c1cccc2ccccc12 | -5% (inactive)
20 | O=C1C(c2c[nH]c3ccccc23)=Nc2ccc(Br)cc21 | 26% (inactive)

Row | SMILES | growth inhibition
21 | COc1cccc(CCCNC(=O)Cc2ccccc2CO)c1 | 9% (inactive)
22 | C/C(=N\NC(=S)N1CCN(C2CCCCC2)CC1)c1ccccn1 | -14% (inactive)
23 | CN(C)CCOC(=O)C1(CCC2CCCCC2)CCCCC1 | -1% (inactive)
24 | O=c1c(Cl)cc2nc3ccccc3sc-2c1Cl | 42% (inactive)
25 | COc1ccc2nc(NC(=O)Nc3c(Cl)cccc3Cl)sc2c1 | -3% (inactive)
26 | Cc1c[nH]c2nc(C)n(-c3ccccc3)c(=N)c12 | 1% (inactive)
27 | O=C(C1=NNC(c2ccccc2)C1C(=O)c1ccccc1)c1ccccc1 (centres undefined) | -7% (inactive)
28 | CCOC(=O)N1CCN(C=S)CC1 | 0% (inactive)
29 | COC(=O)N(C[C@@H]1C=CCCC1)c1ccccc1I | 29% (inactive)
30 | N=c1ccc2c(c1)[nH]c1c3ccccc3[nH]c3cccc2c31 | 27% (inactive)
31 | CC1(C)[C@H]2CC[C@]1(C)[C@H](OC(=O)NNC(=O)O[C@@H]1C[C@@H]3CC[C@@]1(C)C3(C)C)C2 | 37% (inactive)
32 | N#CC1(C#N)C(C#N)(C#N)C12CCCCCC2 | 32% (inactive)
33 | CCOP(=O)(OCC)OC1c2[nH]ccc2-c2cc(C(=O)OC)[nH]c2C1OC (centres undefined) | 0% (inactive)
34 | O=[N+]([O-])/C(=C\c1cccs1)c1ccccc1 | 92% (active)
35 | Cc1ccccc1NC(=O)C(=O)C(C#N)c1c(Cl)cccc1Cl (centres undefined) | 6% (inactive)
36 | O=C1c2c(F)c(F)c(F)c(F)c2SC2=NCCN12 | -4% (inactive)
37 | CCCC(C)OC(=O)Nc1cccc(Cl)c1 (centres undefined) | -4% (inactive)
38 | Nc1nc(SCc2ccccc2)c2ncn(CCCl)c2n1 | -4% (inactive)
39 | CCCCOC(=O)c1nc(N(CC2CCCCC2)C(=O)NC)sc1NC(=O)NC | -3% (inactive)
